Many of the other results were omitted from the sample, so hits are more common in it than they were.
ROC1-CUL1 inh – inhibitors of human ROC1-CUL1 ubiquitin ligase activity; AID 1347404; P62877+Q13616; in vitro K48 di-Ub FRET, acceptor:donor ratio, 45 min; 0.6% of 140,000 active; inhibition, % at 10 µM; in the data active = inhibition above about 25%
A number is an active result; - = inactive.

SMILES | ROC1-CUL1 inh
O=C1CC=Cc2ccc(O)c(O)c2C1=O | 53
CCOc1ccc2nc(NC(=O)CC(C)C)sc2c1 | -
NS(=O)(=O)c1ccc(N=C2CC(=O)Oc3ccccc32)cc1 | -
COc1cc(C=Nc2ccccc2C#N)c([N+](=O)[O-])cc1OC | -
Nc1c(C(=O)NCc2ccccc2)sc2nc3c(c(-c4ccco4)c12)CCCC3 | -
COc1ccc(N2C(=O)C(CC(=O)Nc3cccc(Cl)c3C)N(CCc3ccc(OC)c(OC)c3)C2=S)cc1 (centres undefined) | -
O=C(O)CCC(C(=O)O)N1C(=O)/C(=C/c2cccc(Br)c2)SC1=S (centres undefined) | -
CN(CCOc1ccccc1)C(=O)Cn1cc(NC(=O)CCC(=O)c2ccccc2)cn1 | -
COc1cc(/C=C2\C(=O)NN(c3ccccc3)C2=O)cc(I)c1OCCCOc1ccc(Cl)cc1 | -
O=c1/c(=C/c2ccc(N3CCOCC3)o2)sc2n1C(c1ccc(F)cc1)C1=C(N=2)c2ccccc2CC1 (centres undefined) | -
C=CCN1C(=O)/C(=C\c2c(OCC)ccc3ccccc23)SC1=S | -
Cc1cc(C)nc(NS(=O)(=O)c2ccc(NC(=O)c3ccc(Cl)cc3Cl)cc2)n1 | -
CC(C)CN1CCC(C2CCN(C(=O)CCC3=NNC(=O)CC3)C2)CC1 (centres undefined) | -
Brc1ccc2c(c1)c1c3c(nccn32)CCC1 | -
O=C1Nc2ccccc2C(=O)C1SCCO (centres undefined) | -
COc1cc(/C=C2/C(=O)NN(c3ccc(C)c(C)c3)C2=O)ccc1OCC(=O)N1CCOCC1 | -
CC(=O)/C(C#N)=C/c1ccc(C#N)o1 | -
O=C(O)c1ccc(-c2ccc(/C=c3/sc4n(c3=O)C(c3ccc(F)cc3)C3=C(N=4)c4ccccc4CC3)o2)cc1Cl (centres undefined) | 58
O=C(Nc1sc2c(c1C(=O)O)CCCCC2)c1ccccc1 | -
O=c1c2ccccc2nc(CN2CCN(c3cccc(Cl)c3)CC2)n1-c1ccc(F)cc1 | -
Cc1ccc(N=C2S/C(=C\c3ccc(O)cc3)C(=O)N2c2ccc(C)cc2)cc1 | -
Cc1ccc(S(=O)(=O)CC(=O)c2ccc(C)c(C)c2)cc1 | -
CC(=O)c1c(C)sc2c1ccc1ccccc12 | -
Cc1sc2nc(-c3ccccc3)[nH]c(=O)c2c1C | -
COc1cc(NCCCCCN)c2ncccc2c1 | 26.1
SMILES | ROC1-CUL1 inh
O=C1NN=CC(=NCc2ccc(Cl)cc2)C1Cl (centres undefined) | -
Cc1ccccc1N=C/C=C1\N(C)c2ccccc2C1(C)C | -
Cn1cc(C=Nc2nc3ccccc3s2)c2ccccc21 | -
CC(C)c1ccc(C(=O)NC(=S)Nc2cc(C(F)(F)F)cc(C(F)(F)F)c2)cc1 | -
CCOC(=O)c1c(C(=O)OCC)c(C)n(-c2ccccc2C(=O)O)c1C | 36
COc1ccc(CCNC(=O)CCSCCC(=O)NCCc2ccc(OC)cc2)cc1 | -
OC(CO/N=C(/c1ccncc1)c1ccc(Br)cc1)CN1CCN(c2ccccc2)CC1 (centres undefined) | -
CCOc1cc(/C=C2\C(=O)N(c3ccccc3)C(=S)N2c2ccc(CC)cc2)c(Br)cc1O | -
O=C(NCc1ccc2c(c1)OCO2)c1ccc(C(=O)NCc2ccc3c(c2)OCO3)nc1 | -
CN1CCN(C(=O)c2c(NC(=O)c3ccccc3)sc3c2CCCC3)CC1 | -
Cc1ccc(C)n1-c1cc(C(=O)O)ccc1Cl | 101.4
O=C1/C(=C\c2cccc(O)c2)SC(=S)N1c1ccccc1 | -
CN1/C(=C\C=C2/SC(=S)NC2=O)C(C)(C)c2ccccc21 | 34
CN(C)c1ccccc1/C=C1\Oc2ccccc2C1=O | 27
O=c1/c(=C\c2ccc(O)cc2)sc2n1C(c1cccs1)C1=C(N=2)c2ccccc2CC1 (centres undefined) | -
COc1cccc(CC2(CCC(=O)NC(c3ccccc3)c3ccc(Cl)cc3)CCC(=O)N2)c1 (centres undefined) | -
COc1ccc(N2C(=O)/C(=C/c3cccn3C(C)(C)C)C(=O)NC2=S)cc1 | -
C=CCOc1c(Br)cc(CNC(C)(C)C)cc1OCC | 66.2
CC(C)(C)C(=O)c1sc(Nc2ccccc2)c(C#N)c1N | -
COc1ccc2c(c1OC)C(=O)OC2Nc1nc(C23CC4CC(CC(C4)C2)C3)cs1 (centres undefined) | -
O=S(=O)(c1c(N2CCCCC2)ccc2nonc12)N1CCCCC1 | -
CCN(CC)C(=O)CSc1ncc2c(n1)[nH]c1ccccc12 | -
Cc1cc(C)nc(NS(=O)(=O)c2ccc(NC(=O)COc3ccc(Cl)cc3C)cc2)n1 | -
Cc1nc2c(=O)n(C)c(=O)n(C)c2nc1Cl | 71

Source: PubChem BioAssay (Pan Lab, Icahn School of Medicine at Mount Sinai)
